Screening data (PubChem BioAssay)
The list is not random: actives were taken first. Their share in the collection is about 3.4%.
TEAD-YAP inh = TEAD-YAP interaction inhibition | HEK-TIYL cells, TEAD-Gal4/YAP UAS-luciferase luminescence | inhibition, % at 9.12 µM | 1.4% of 640,000 active; in the data active = inhibition above about 32%;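 also: 0% = median of test compound wells and 100% = reference inhibitor wells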
FBW7 activator = activators of human E3 ligase FBW7 | Q969H0 | AlphaScreen FBW7–phospho-cyclin E peptide binding, activator screen | normalized activity (activation), % at 26.1 µM | 0.13% of 650,000 active | AID 1259310; in the data active = normalized activity above about 1.9%;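 also: purified mutant Fbw7 with reduced substrate affinity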
GPR151 activ = activators of human GPR151 | 1% of 650,000 active | PathHunter beta-arrestin GPR151 cells, luminescence | activation, % at 11.2 µM | Q8TDV0 | AID 1508602; in the data active = activation above about 4.9%;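 also: 0% = median of compound wells and 100% = cells with positive control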
Target sequence (Q8TDV0 whole entry, looked up): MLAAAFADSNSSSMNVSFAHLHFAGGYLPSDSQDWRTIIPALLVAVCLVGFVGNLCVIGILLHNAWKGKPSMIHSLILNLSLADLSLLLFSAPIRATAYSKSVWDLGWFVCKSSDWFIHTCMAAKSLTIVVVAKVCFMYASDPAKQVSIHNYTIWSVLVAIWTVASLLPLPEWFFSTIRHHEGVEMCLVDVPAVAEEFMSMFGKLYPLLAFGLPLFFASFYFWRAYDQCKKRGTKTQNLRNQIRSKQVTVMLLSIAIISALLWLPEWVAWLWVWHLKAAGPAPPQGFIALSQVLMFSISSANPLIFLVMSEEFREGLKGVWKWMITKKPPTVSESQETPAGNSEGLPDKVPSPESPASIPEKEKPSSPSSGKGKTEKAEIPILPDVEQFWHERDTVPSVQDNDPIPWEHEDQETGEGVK
MITF primary = blocks human microphthalmia-associated transcription factor | O75030 | AID 1259374 | 0.91% of 650,000 active | AlphaScreen MITF homodimerization, bead proximity signal | inhibition, % at 2.6 µM; in the data active = inhibition above about 50%;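 also: 0% = vehicle wells with protein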
MITF confirm = confirmation of human MITF inhibitors. shares compounds with MITF primary. AlphaScreen MITF homodimerization, biotin/His-MITF beads. inhibition, % at 2.6 µM. 16% of 4,700 active. AID 1259372;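 active = inhibition above a cutoff derived from the DMSO control wells, cut at about 28% in these data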;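 also: 0% = MITF dimer wells with DMSO only; inhibitors lower the bead chemiluminescence by keeping MITF from dimerizing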
AlphaScreen DR = counter-screen: compounds optically interfering with AlphaScreen; IC50, µM; shares compounds with MITF primary; AlphaScreen optical interference counterscreen, cell-free; 6% of 480 active; call rule not given here
AS interf ctr = optically interferes with AlphaScreen signal | shares compounds with MITF primary | LysRS AlphaScreen counterscreen, signal interference, triplicate | inhibition, % at 2.6 µM | 7.6% of 4,700 active | AID 1259376;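 active = inhibition above a cutoff derived from the DMSO control wells, cut at about 30% in these data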
The depositor's hits bear a star; . = no result shown.

SMILES	TEAD-YAP inh	FBW7 activator	GPR151 activ	MITF primary	MITF confirm	AS interf ctr	others
COc1cc(Br)ccc1OCC(=O)N/N=C/c1ccc(C)cc1O	1	0	-1	5	.	.
Cc1ccc(CN2CCN(S(=O)(=O)c3ccccc3[N+](=O)[O-])CC2)cc1	8	0	2	58*	12	21
CCN1CCN(c2nc3ccc(OC(=O)COc4ccccc4)cc3s2)CC1	-34	0	-2	11	.	.
COCCN(CCOC)S(=O)(=O)c1ccc(C(=O)Nc2nc(-c3ccc(OC)cc3)cs2)cc1	1	0	-1	-7	.	.
C=CCNCCOCCOc1ccc(Cl)cc1C(C)(C)C	-2	0	0	69*	2	6
Cc1cccc(CN2CCN(C(=O)c3ccc(F)cc3)CC2)c1	6	1	-1	68*	17	11
CCOc1ccccc1C1C(C#N)=C(SCC(=O)Nc2ccc(Br)cc2)NC(=O)C1C(=O)OC (configuration not stated)	10	0	0	54*	-8	-7
CN(C)C(=O)CCSc1cc(-c2cn[nH]c2)ccc1NC(=O)NCc1ccccc1	-7	0	-1	-8	.	.
COc1cc(CN2CCN(C(=O)c3cccc(F)c3)CC2)cc(OC)c1O	-1	0	0	68*	-3	6
Fc1ccccc1OCCCN1CCN(Cc2ccccc2)CC1	5	1	-1	64*	6	16
COc1ccc2c(c1)-c1c(sn(-c3ccc(Cl)cc3C)c1=S)C(C)(C)N2	-5	0	0	-1	.	.
Cc1cc(C)n2nc(C(=O)Nc3cc(C(F)(F)F)cc(C(F)(F)F)c3)nc2n1	11	0	0	7	.	.
C=CCOC(=O)C1=C(C)NC(SCC(=O)OCC)=C(C#N)C1c1ccccc1OC (configuration not stated)	9	1	-1	16	.	.
CNC(=S)N1CCC(C(=O)NC(c2cccs2)c2ncccc2C)CC1 (configuration not stated)	-1	0	-1	-9	.	.
CCc1n[nH]c(=S)n1N=C1CCC(C)CC1 (configuration not stated)	2	0	1	59*	-1	-2
Cc1cc(C(C)(C)C)ccc1OCCCN1CCN(C)CC1	-4	0	1	63*	16	3
O=C(N/N=C/c1cccnc1)C12CC3CC(CC(C3)C1)C2	-10	0	1	-5	.	.
CCCCOCC(O)Cn1c(Cc2ccccc2)nc2ccccc21 (configuration not stated)	-6	0	1	58*	6	16
Cc1ccc(NC(=O)c2sc3nc4c(c(-c5ccco5)c3c2N)CCCC4)cc1	-5	0	1	51*	-14	-3
Fc1ccc(NCc2nnc(SCCN3CCOCC3)n2-c2ccccc2)cc1	3	0	-1	67*	11	10
Cc1ccc(C2CC(=O)C=C(NCCc3ccccc3)C2)cc1 (configuration not stated)	-7	0	0	14	.	.
O=C(Cn1nc(-c2ccc3c(c2)OCCO3)ccc1=O)Nc1ccccc1-c1ccccc1	5	0	0	72*	9	10
CCOc1ccc(/C=N/Nc2ncc(Br)cn2)c(O)c1	-48	-1	-1	42	.	.
COc1ccc(OC)c(/C=N/NC(=O)C(=O)Nc2ccc(C)c(C)c2)c1	1	0	0	12	.	.
CSc1nnc(NC(=O)c2ccc(Cl)c(S(=O)(=O)N3CCCCC3)c2)s1	-6	0	3	4	.	.
SMILES	TEAD-YAP inh	FBW7 activator	GPR151 activ	MITF primary	MITF confirm	AS interf ctr	others
COc1ccc(CN2CCN(CCOc3ccccc3C#N)CC2)c(OC)c1OC	1	0	0	69*	1	20
Fc1ccccc1CN1CCC(N2CCN(c3ccccc3)CC2)CC1	-4	0	-1	53*	2	9
Cc1noc(C2CN(C(=O)c3ccc(-n4cccc4)cc3)C2)n1	3	0	0	55*	53*	9	AlphaScreen DR=>6.5
COc1cccc(CN2CCN(C(=O)Nc3cccc(Cl)c3)CC2)c1	-6	0	-1	51*	3	10
Nc1nc(SCC(=O)Nc2ccc(F)cc2)n[nH]1	12	0	1	-1	.	.
COc1ccc(C(=O)Nc2nc(-c3ccc(C(C)C)cc3)cs2)cc1	-2	0	0	7	.	.
COc1ccc(/C=C2/SC(N)=NC2=O)c(OC)c1	5	0	-1	10	.	.
COc1cccc(C(=O)N2CCN(Cc3ccccc3Br)CC2)c1	-5	0	1	65*	7	16
COc1cc(C(=O)N2CCN(Cc3ccccc3C)CC2)cc(OC)c1OC	1	0	-1	60*	38*	11	AlphaScreen DR=>5.6
COCCNCCOc1cc(C)c(Cl)c(C)c1	-2	0	1	30	.	.
Cc1cc(N2CCCCC2)nc2ccc(NC(=O)c3cccnc3)cc12	-6	1	0	53*	-7	0
Cc1cc(-c2csc(-c3cccnc3)n2)c(C)n1C	-3	0	-1	11	.	.
CCc1ccc(CNc2ccc(N3CCOCC3)c(C(=O)O)c2)cc1	-4	0	0	52*	0	15
CCOC(=O)C1C(=O)NC(SCC(=O)OC)=C(C#N)C1c1ccccc1Cl (configuration not stated)	0	0	-1	1	.	.
CNC(=O)Nc1ccc2nc(-c3ccco3)c(-c3ccco3)nc2c1	16	-1	0	110*	110*	15	AlphaScreen DR=>6.5
CC(=O)c1ccc(NC(=O)c2oc3ccc4c(c3c2C)C(=O)CC(C)(C)O4)cc1	0	0	-1	-1	.	.
O=C(CCCn1c(SCC(=O)NC2CCCC2)nc2ccccc2c1=O)NCCCN1CCOCC1	-5	0	0	57*	-16	-8
CN(C(=O)c1cccs1)C(Cc1ccccc1)C1CCN(C(=O)c2ccn(C)n2)CC1 (configuration not stated)	-24	2	0	74*	6	-1
C[C@H]1C(=O)N2CCN(C(=O)NCc3ccccc3)C[C@@H]2C(=O)N1C	9	0	-1	76*	73*	-7	AlphaScreen DR=>6.5
CC(=O)N(c1ccc(Cl)cc1)c1nc(C)cc(C)n1	9	0	0	15	.	.
O=[N+]([O-])c1ccc(CN2CCN(c3ccc(Cl)cc3)CC2)o1	7	1	4	59*	16	12
